mHTT CaM bind = inhibitors of human mutant huntingtin-calmodulin interaction | AlphaScreen His-mHTT/GST-CaM binding, luminescence | inhibition, % at 15 µM | 190,000 compounds, 3.6% hits;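 also: 0% = both proteins with DMSO and 100% = one protein alone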
Pf apPOL inh = Pf-apPOL DNA polymerase inhibition. 210,000 compounds, 0.25% hits. Recombinant Pf-apPOL, molecular beacon fluorescence, 1.5 h. AID 1794808. inhibition, % at 10 µM
Starred values were filed as active, the others as inactive. The list is not random: actives were taken first. Their share in the collection is about 3.5%. Rule as the data show it: active = inhibition above about 50%; inactive = the rest.

Results for C=CCn1ccc2ccn(CCc3c(C)noc3C)c(=O)c21 ?
mHTT CaM bind: 1.9; Pf apPOL inh: -1.6

Results for CCOc1ccc(C(=O)Nc2ccc(-n3nncc3-c3ccccc3)cc2)cc1 ?
mHTT CaM bind: -1.0; Pf apPOL inh: -3.4

How did O=c1[nH]c2ccc(Br)cc2c(-c2ccccc2)c1NS(=O)(=O)c1ccccc1 do in these assays?
mHTT CaM bind: 97.6*; Pf apPOL inh: 21.1

What do the screens show for `O=C(NCCc1c[nH]c2ccccc12)c1csc(NS(=O)(=O)c2cccs2)n1`?
mHTT CaM bind: -10.1; Pf apPOL inh: -12.8

How did COc1ccccc1-c1onc(C)c1C(=O)NCc1cccc2ccccc12 do in these assays?
mHTT CaM bind: 0.8; Pf apPOL inh: -4.7

How did CCn1c(CC2CCN(C(=O)COc3ccccc3C)C2)nc2cccnc21 (centres undefined) do in these assays?
mHTT CaM bind: 14.2; Pf apPOL inh: -10.0

Results for CCc1ccccc1NC(=O)N1CC=C(c2cn(C(C)C)c3ncccc23)CC1 ?
mHTT CaM bind: 11.3; Pf apPOL inh: -4.2

Results for COc1cccc(C2=NC3(CCN(C)CC3)NC(c3cc(Cl)ccc3O)C2)c1 (centres undefined) ?
mHTT CaM bind: 51.6*; Pf apPOL inh: -3.5

What do the screens show for `O=C(Nc1nc2c(Cl)cccc2s1)c1cc(=O)c2ccccc2o1`?
mHTT CaM bind: -1.0; Pf apPOL inh: 50.1*

What do the screens show for `O=C1C=CC(=NS(=O)(=O)c2ccc(Cl)cc2)c2ccccc21`?
mHTT CaM bind: 98.0*; Pf apPOL inh: -2.5

How did CCc1cccc(C)c1N(C(=O)CSc1nc2ccccc2[nH]1)C(C)COC (centres undefined) do in these assays?
mHTT CaM bind: 52.0*; Pf apPOL inh: -6.1

What do the screens show for `COc1cc([N+](=O)[O-])ccc1NC(=O)c1ccc(C(C)C)cc1`?
mHTT CaM bind: 0.6; Pf apPOL inh: -6.4

How did COc1cccc(Nc2ncc3c(n2)CCN(Cc2ccc(OC)c(OC)c2OC)C3)c1 do in these assays?
mHTT CaM bind: 10.3; Pf apPOL inh: -18.5

What do the screens show for `Cc1cccc(CNC(=O)c2nn(C)c3c2CN(C(=O)c2ccc(Cl)cc2)CC3)c1`?
mHTT CaM bind: 63.8*; Pf apPOL inh: -0.8

How did O=C(CN1CCN(C2c3ccccc3-c3ccccc32)CC1)Nc1ccc(F)cc1 do in these assays?
mHTT CaM bind: 46.0; Pf apPOL inh: 3.3

What do the screens show for `Cc1ccccc1C(=O)N1CCN(c2ccc(Cl)cc2Cl)C(=O)C1C` (centres undefined)?
mHTT CaM bind: -9.5; Pf apPOL inh: 0.5

Results for COc1ccccc1C1C2=C(CC(C)(C)CC2=O)Nc2nc(-c3cccc(Cl)c3)nn21 (centres undefined) ?
mHTT CaM bind: 70.4*; Pf apPOL inh: -3.3

How did O=C(NC1CCCC1)NC1CCN(C(=O)C2CCCC2)C1 (centres undefined) do in these assays?
mHTT CaM bind: 0.2; Pf apPOL inh: -4.9

What do the screens show for `COc1cccc(CN2CCc3nc(N4CCC(C)CC4)ncc3C2)c1OC`?
mHTT CaM bind: 22.8; Pf apPOL inh: -2.9

How did Cc1cc(S(=O)(=O)N2CCN(S(=O)(=O)c3ccc(Cl)c(C)c3)CC2)ccc1Cl do in these assays?
mHTT CaM bind: -2.0; Pf apPOL inh: -4.2

Results for N=c1n(CCO)c2ccccc2n1Cc1ccc(Cl)c(Cl)c1 ?
mHTT CaM bind: 12.8; Pf apPOL inh: -8.0

What do the screens show for `COc1ccc(OCC(=O)N2CCC3(CC2)Nc2cccnc2NC3=NC(C)(C)C)cc1`?
mHTT CaM bind: 16.3; Pf apPOL inh: -1.1

How did CCOc1ccc(-n2cc(-c3ccc(Br)cc3)[nH]c2=O)cc1 do in these assays?
mHTT CaM bind: 39.0; Pf apPOL inh: -4.0

Results for CN(CC(=O)NC1CCCCC1)S(=O)(=O)c1ccc2[nH]c3c(c2c1)CCCC3 ?
mHTT CaM bind: 96.8*; Pf apPOL inh: 0.3

How did c1ccc(-c2nc(-c3ccco3)[nH]c2-c2ccccc2)cc1 do in these assays?
Pf apPOL inh: 9.4

How did CC(=O)c1ccc(-c2c([C@H]3[C@@H]4C=CCC[C@@]4(C)C(=O)N3Cc3ccccc3)ccc3ccccc23)cc1 do in these assays?
mHTT CaM bind: 100.6*; Pf apPOL inh: -5.0

How did O=C(Nc1nc(-c2ccccn2)cs1)c1sc2ccccc2c1Cl do in these assays?
mHTT CaM bind: 100.0*; Pf apPOL inh: -1.8

How did NC(=O)c1ccc(Oc2cccc(Oc3ccc(C(N)=O)cc3)c2)cc1 do in these assays?
mHTT CaM bind: -0.9; Pf apPOL inh: 0.8

Results for N#CC(=CC=Cc1ccccc1)c1ccc([N+](=O)[O-])cc1 ?
Pf apPOL inh: -5.6
